Where “and” joins values, the source holds several entries; their conditions need not be identical. Identical values can stand only once.
What was measured:
[1] = target: T1, Tyrosine-protein kinase ITK/TSK (Homo sapiens) (UniProt Q08881); settings: at 1 µM;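 further: values are mean percent inhibition of ITK from the GSK PKIS screen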
T1 sequence (whole entry): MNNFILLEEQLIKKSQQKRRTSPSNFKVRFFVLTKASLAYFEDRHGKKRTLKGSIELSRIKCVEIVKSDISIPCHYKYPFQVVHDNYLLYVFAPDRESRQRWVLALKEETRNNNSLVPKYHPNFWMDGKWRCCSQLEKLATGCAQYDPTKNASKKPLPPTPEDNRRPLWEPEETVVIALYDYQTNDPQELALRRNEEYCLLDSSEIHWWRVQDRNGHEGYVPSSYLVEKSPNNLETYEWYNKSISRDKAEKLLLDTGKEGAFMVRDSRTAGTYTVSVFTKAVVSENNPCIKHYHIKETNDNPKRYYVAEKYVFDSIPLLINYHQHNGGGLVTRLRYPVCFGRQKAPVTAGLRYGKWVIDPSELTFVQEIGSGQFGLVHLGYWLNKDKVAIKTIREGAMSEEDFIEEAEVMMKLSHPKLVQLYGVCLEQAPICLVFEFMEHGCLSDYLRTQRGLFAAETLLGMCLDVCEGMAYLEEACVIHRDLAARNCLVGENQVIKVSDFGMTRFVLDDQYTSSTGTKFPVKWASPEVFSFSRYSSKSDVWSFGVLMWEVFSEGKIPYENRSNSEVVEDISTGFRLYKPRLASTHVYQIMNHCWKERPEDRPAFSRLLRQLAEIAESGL

[2] = target: Tyrosine-protein kinase JAK1 (Homo sapiens) (UniProt P23458); settings: at 0.1 µM
Sequence of Tyrosine-protein kinase JAK1 (Homo sapiens) (P23458 whole entry): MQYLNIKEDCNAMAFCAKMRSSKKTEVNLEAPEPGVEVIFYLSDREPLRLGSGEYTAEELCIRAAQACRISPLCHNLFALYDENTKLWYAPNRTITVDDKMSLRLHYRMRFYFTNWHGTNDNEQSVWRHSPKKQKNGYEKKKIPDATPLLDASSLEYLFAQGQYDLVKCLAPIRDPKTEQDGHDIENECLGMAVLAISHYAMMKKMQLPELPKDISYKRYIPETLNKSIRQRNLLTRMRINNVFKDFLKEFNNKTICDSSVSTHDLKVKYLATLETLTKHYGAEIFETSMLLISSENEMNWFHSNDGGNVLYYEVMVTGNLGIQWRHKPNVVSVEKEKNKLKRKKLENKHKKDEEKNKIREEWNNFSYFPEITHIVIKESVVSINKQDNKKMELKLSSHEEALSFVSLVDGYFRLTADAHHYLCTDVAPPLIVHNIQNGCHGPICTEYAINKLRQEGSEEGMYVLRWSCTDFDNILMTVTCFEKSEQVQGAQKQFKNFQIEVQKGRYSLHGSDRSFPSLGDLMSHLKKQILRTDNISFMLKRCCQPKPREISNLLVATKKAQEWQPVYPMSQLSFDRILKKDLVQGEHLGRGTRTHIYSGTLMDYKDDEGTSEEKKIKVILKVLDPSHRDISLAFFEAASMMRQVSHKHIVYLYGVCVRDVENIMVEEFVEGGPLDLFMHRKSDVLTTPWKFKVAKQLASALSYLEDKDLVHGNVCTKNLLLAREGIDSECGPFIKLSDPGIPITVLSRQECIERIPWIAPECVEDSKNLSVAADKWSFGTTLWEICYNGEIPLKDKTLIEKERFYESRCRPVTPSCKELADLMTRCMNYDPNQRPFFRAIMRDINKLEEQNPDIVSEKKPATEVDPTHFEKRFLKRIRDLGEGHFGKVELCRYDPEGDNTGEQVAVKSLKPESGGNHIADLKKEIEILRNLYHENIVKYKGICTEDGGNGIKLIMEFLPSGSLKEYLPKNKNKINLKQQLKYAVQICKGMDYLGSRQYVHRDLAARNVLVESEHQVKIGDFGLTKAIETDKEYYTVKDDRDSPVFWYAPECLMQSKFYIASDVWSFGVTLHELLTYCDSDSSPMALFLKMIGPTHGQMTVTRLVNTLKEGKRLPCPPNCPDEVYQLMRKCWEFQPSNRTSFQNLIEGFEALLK

[3] = target: Tyrosine-protein kinase JAK1 (Homo sapiens) (UniProt P23458); settings: at 1 µM
[4] = target: Tyrosine-protein kinase JAK2 (Homo sapiens) (UniProt O60674); settings: at 0.1 µM
[5] = target: Tyrosine-protein kinase JAK2 (Homo sapiens) (UniProt O60674); settings: at 1 µM
[6] = target: T2, Tyrosine-protein kinase JAK3 (Homo sapiens) (UniProt P52333); settings: at 0.1 µM
T2 sequence (whole entry): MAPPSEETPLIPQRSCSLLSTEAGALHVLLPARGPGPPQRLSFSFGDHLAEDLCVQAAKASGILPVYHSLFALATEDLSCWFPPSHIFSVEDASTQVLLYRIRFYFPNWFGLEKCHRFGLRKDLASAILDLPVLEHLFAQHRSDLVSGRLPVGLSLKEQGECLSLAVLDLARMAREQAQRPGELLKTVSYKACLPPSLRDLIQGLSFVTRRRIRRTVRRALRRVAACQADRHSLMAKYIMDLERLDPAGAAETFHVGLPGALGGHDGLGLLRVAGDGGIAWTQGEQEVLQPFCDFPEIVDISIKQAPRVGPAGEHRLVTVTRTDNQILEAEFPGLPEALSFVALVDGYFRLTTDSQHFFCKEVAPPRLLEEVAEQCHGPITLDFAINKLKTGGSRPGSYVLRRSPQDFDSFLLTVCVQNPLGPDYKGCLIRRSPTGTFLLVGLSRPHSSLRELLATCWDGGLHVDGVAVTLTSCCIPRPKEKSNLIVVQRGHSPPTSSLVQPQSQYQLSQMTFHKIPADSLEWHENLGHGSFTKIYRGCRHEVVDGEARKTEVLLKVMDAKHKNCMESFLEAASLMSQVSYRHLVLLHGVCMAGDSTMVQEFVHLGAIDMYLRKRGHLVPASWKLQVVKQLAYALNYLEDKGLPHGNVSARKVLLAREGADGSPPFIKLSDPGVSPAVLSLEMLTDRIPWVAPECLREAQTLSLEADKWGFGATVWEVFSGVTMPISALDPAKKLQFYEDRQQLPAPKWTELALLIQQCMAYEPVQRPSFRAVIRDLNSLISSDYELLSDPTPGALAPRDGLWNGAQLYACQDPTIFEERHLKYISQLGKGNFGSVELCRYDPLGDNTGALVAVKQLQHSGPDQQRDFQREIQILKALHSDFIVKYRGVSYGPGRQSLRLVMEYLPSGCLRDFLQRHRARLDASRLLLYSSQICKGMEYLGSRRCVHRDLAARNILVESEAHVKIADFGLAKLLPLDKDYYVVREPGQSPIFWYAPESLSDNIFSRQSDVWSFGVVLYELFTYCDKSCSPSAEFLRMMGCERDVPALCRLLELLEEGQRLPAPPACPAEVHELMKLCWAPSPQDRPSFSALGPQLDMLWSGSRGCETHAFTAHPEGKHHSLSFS

[7] = target: T2, Tyrosine-protein kinase JAK3 (Homo sapiens); settings: at 1 µM
[8] = target: Vascular endothelial growth factor receptor 2 (Homo sapiens) (UniProt P35968); settings: at 0.1 µM
Sequence of Vascular endothelial growth factor receptor 2 (Homo sapiens) (P35968 whole entry): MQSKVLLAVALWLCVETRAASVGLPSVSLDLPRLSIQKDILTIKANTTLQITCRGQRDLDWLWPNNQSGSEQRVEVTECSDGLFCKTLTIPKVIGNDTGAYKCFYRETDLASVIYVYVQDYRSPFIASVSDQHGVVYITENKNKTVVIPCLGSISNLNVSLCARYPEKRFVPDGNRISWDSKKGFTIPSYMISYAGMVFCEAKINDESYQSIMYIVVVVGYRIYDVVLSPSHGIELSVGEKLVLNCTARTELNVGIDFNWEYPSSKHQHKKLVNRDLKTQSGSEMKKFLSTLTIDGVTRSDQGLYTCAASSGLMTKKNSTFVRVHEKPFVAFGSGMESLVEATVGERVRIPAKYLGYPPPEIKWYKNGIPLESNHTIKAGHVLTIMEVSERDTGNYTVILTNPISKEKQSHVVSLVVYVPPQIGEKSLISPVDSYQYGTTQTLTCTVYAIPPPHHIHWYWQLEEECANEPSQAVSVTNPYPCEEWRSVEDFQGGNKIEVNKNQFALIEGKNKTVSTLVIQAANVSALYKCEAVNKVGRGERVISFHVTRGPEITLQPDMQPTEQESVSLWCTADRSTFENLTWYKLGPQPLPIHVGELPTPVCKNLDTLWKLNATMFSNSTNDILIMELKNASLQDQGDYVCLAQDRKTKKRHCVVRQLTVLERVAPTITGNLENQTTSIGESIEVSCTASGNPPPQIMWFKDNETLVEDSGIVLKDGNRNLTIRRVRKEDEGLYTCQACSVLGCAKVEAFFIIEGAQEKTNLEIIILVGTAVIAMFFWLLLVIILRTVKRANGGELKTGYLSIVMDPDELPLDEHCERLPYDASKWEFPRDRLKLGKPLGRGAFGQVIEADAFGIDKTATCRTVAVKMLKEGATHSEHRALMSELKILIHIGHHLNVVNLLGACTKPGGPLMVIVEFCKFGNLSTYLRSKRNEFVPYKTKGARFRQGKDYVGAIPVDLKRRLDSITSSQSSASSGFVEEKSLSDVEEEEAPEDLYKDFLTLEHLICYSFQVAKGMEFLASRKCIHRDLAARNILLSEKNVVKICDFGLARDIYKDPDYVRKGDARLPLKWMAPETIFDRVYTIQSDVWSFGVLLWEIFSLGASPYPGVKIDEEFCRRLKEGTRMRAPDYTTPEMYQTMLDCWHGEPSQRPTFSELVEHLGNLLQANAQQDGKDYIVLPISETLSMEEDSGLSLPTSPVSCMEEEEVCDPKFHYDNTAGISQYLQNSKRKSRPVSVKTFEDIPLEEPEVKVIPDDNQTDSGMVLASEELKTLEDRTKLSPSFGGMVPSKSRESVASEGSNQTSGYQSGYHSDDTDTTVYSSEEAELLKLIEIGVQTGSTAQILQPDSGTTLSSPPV

[9] = target: Vascular endothelial growth factor receptor 2 (Homo sapiens) (UniProt P35968); settings: at 1 µM
[10] = target: Mast/stem cell growth factor receptor Kit (Homo sapiens) (UniProt P10721); settings: at 0.1 µM
Sequence of Mast/stem cell growth factor receptor Kit (Homo sapiens) (P10721 whole entry): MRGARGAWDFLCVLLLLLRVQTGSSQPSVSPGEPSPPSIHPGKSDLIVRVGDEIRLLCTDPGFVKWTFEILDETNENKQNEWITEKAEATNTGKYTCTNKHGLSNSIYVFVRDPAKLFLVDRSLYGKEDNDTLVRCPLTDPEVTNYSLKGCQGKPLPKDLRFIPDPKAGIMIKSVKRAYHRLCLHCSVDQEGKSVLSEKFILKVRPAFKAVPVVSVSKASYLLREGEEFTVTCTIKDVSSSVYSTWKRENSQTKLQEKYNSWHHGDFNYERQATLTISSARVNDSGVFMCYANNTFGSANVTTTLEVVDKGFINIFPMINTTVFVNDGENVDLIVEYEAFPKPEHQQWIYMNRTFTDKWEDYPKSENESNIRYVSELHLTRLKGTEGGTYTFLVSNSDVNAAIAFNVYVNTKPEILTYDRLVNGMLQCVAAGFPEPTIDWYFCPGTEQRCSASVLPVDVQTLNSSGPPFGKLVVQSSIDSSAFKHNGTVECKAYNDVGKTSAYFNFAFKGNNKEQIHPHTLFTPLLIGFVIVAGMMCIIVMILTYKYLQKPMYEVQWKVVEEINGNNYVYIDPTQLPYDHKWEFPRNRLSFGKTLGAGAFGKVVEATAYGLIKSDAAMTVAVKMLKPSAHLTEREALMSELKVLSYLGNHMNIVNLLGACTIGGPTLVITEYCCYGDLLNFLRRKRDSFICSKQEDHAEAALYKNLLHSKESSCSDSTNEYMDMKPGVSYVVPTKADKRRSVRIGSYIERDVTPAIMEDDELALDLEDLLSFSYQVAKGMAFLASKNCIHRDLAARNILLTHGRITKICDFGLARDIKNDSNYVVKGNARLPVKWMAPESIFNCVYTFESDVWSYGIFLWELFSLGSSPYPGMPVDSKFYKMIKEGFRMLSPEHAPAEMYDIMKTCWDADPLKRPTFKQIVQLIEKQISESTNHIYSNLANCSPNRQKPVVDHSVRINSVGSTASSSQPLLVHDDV

[11] = target: Mast/stem cell growth factor receptor Kit (Homo sapiens) (UniProt P10721); settings: at 1 µM
[12] = system: Mast/stem cell growth factor receptor Kit (Homo sapiens), P10721 [D816V]; settings: at 0.1 µM
Sequence of Mast/stem cell growth factor receptor Kit (Homo sapiens), P10721 [D816V] (P10721 whole entry D816V): as the sequence (P10721 whole entry) above, with D816V counted along it

[13] = system: Mast/stem cell growth factor receptor Kit (Homo sapiens), P10721 [D816V]; settings: at 1 µM
[14] = system: Mast/stem cell growth factor receptor Kit (Homo sapiens), P10721 [T670I]; settings: at 0.1 µM
Sequence of Mast/stem cell growth factor receptor Kit (Homo sapiens), P10721 [T670I] (P10721 whole entry T670I): as the sequence (P10721 whole entry) above, with T670I counted along it

[15] = system: Mast/stem cell growth factor receptor Kit (Homo sapiens), P10721 [T670I]; settings: at 1 µM
[16] = system: Mast/stem cell growth factor receptor Kit (Homo sapiens), P10721 [V560G]; settings: at 0.1 µM
Sequence of Mast/stem cell growth factor receptor Kit (Homo sapiens), P10721 [V560G] (P10721 whole entry V560G): as the sequence (P10721 whole entry) above, with V560G counted along it

[17] = system: Mast/stem cell growth factor receptor Kit (Homo sapiens), P10721 [V560G]; settings: at 1 µM
[18] = target: Tyrosine-protein kinase Lck (Homo sapiens) (UniProt P06239); settings: at 0.1 µM
Sequence of Tyrosine-protein kinase Lck (Homo sapiens) (P06239 2-509 limits assumed): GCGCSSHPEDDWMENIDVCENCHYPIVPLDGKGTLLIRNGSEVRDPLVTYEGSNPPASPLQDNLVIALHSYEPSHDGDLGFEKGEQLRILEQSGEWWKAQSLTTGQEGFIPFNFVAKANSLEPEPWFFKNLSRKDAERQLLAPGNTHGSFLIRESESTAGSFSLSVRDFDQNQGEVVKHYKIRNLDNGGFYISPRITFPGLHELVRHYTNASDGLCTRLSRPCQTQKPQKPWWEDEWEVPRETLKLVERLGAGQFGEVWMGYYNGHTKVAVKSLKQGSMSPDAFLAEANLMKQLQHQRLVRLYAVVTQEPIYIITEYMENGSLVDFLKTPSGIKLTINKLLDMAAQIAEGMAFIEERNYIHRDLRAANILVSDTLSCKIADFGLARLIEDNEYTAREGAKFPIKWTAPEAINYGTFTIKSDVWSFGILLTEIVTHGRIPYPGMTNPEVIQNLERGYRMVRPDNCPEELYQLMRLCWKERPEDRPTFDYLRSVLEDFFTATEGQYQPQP

[19] = target: Tyrosine-protein kinase Lck (Homo sapiens) (UniProt P06239); settings: at 1 µM
[20] = target: Leukocyte tyrosine kinase receptor (Homo sapiens) (UniProt P29376); settings: at 0.1 µM
Sequence of Leukocyte tyrosine kinase receptor (Homo sapiens) (P29376 whole entry): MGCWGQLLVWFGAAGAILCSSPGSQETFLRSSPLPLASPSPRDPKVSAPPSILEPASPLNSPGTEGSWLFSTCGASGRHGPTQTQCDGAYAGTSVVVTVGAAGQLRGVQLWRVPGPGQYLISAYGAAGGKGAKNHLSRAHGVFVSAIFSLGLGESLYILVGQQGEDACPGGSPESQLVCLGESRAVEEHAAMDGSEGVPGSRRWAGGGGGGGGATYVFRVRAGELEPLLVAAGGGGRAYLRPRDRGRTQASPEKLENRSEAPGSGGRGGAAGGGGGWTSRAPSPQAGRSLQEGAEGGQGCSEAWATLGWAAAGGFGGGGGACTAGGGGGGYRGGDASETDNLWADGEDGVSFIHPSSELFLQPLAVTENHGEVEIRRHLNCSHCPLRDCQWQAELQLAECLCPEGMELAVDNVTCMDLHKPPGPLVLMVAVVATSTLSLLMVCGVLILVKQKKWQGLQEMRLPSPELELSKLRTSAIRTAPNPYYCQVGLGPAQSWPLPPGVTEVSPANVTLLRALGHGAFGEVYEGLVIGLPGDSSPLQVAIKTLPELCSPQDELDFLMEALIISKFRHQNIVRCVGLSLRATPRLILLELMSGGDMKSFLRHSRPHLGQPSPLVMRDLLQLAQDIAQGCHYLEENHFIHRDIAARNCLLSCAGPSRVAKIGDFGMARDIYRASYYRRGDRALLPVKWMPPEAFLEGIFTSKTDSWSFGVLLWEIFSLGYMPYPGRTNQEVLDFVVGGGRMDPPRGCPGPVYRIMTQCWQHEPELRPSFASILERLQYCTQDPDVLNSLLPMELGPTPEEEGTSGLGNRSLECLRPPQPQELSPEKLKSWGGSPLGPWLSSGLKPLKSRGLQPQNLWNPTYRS

| Structure (SMILES) | inhibition [1] | inhibition [2] | inhibition [3] | inhibition [4] | inhibition [5] | inhibition [6] | inhibition [7] | inhibition [8] | inhibition [9] | inhibition [10] | inhibition [11] | inhibition [12] | inhibition [13] | inhibition [14] | inhibition [15] | inhibition [16] | inhibition [17] | inhibition [18] | inhibition [19] [%] | inhibition [20] |
| --- | --- | --- | --- | --- | --- | --- | --- | --- | --- | --- | --- | --- | --- | --- | --- | --- | --- | --- | --- | --- |
| N#Cc1cccc(Nc2ncc(-c3ccccc3)o2)c1 | 2.42% | 0.52% | 10.7% | 0.78% | 0.35% | -1.06% | -0.94% | 3.11% | 11% | 19.9% | 79.6% | 1.87% | 2.5% | 2.85% | 35.8% | 4.29% | 23.8% | 2.79% | 1.76 | 4.04% |
| COc1cccc(Nc2nccc(-c3cnn4ncccc34)n2)c1 | 6.45% | -0.13% | 13.2% | 1.95% | 29.2% | 2.03% | 44.2% | 9.69% | 42.1% | 89.5% | 99.3% | -1.05% | 4.28% | 60.9% | 95.3% | 40.2% | 78.3% | 3.11% | 11.2 | 4.15% |
| NS(=O)(=O)c1ccc(N/N=C2\C(=O)Nc3cccc(CCc4ccncc4)c32)cc1 | 2.79% | -0.35% | 1.96% | 0.5% | 1.19% | 0.74% | 5.91% | 19.6% | 46.7% | 27% | 63.7% | 2.92% | 5.18% | 6.45% | 15% | 4.31% | 14.1% | 2.22% | 5.75 | 1.69% |
| CCS(=O)(=O)c1ccc(OC)c(Nc2ncc(-c3cccc(C(C)=O)c3)o2)c1 | 2.71% | 0.61% | 6.56% | 0.16% | 1.8% | -1.13% | 1.72% | 16.4% | 58.9% | 19.7% | 71.4% | 5.74% | 12.1% | -0.79% | 10.7% | 3.47% | 13% | 2.7% | 25.4 | 2.87% |
| CN(c1ccc(NC(=O)NCCN2CCOCC2)cc1)c1ccnc(Nc2ccc(CS(C)(=O)=O)cc2)n1 | 9.06% | 3.28% | 15% | 0.02% | 9.94% | -0.77% | 7.15% | 7.07% | 34.8% | 60.2% | 94.2% | 2.49% | 4.98% | 21.6% | 73.6% | 57.2% | 84.5% | 1.63% | 11 | 2.84% |
| N#Cc1ccc2c(-c3ccnc(NC4CC4)n3)c(-c3ccc(F)cc3)nn2c1 | 0.51% | 0.46% | 0.31% | -0.51% | -0.42% | -1.62% | -1.11% | 1.86% | 14.6% | 3.02% | 20.2% | -1.04% | 2.35% | 1.28% | 0.73% | 0.24% | 1.17% | 1.08% | 0.11 | 1.05% |
| CS(=O)(=O)CCNCc1ccc(-c2ccc3ncnc(Nc4ccc(OCc5cccc(C(F)(F)F)c5)cc4)c3c2)o1 | 1.4% | 1.68% | 1.38% | 4.27% | 3.35% | -1.49% | 0.32% | 5.19% | 11% | 4.53% | 11.4% | 2.25% | 0.02% | 5.03% | 5.44% | -4.38% | -2.24% | 3.86% | 7.98 | 5.96% |
| Nc1ncnc2occ(-c3ccc(NC(=O)Nc4cc(C(F)(F)F)ccc4F)cc3)c12 | 7.9% and 3.04% | -0.01% and -6.67% | 8.18% and -2.37% | 2.05% and -0.57% | 18.8% and 7.54% | -0.84% and 0.28% | 1.36% and 1% | 63.8% and 54% | 71.1% and 78.2% | 90.2% and 85.7% | 102% and 99.8% | 2.13% and -0.16% | 3.55% and 0.01% | 64.5% and 57% | 85.6% and 96% | 70.7% and 81.8% | 78.7% and 97.7% | 10.9% and 3.28% |  | 7.84% and 2.37% |
| CS(=O)(=O)Nc1ccc(-c2cc(-c3ccccc3)cc(C(N)=O)c2N)cc1 | 0.76% | 0.16% | 2.62% | 0.9% | 3.86% | -0.01% | 0.58% | 1.74% | 4.53% | 3.8% | 21% | -0.43% | -0.86% | -1.07% | 4.26% | -0.45% | -2.55% | 1.3% | 2.43 | 2.46% |
| NC(=O)c1ccc2c(-c3ccnc(NCCCO)n3)c(-c3ccc(F)cc3)nn2c1 | 1.77% | 0.15% | 4.59% | 1.16% | 2.01% | -1.31% | -0.86% | 6.05% | 16.6% | 6.24% | 25.4% | 8.24% | 1.86% | 4.73% | 2.71% | -0.84% | 0.77% | 2.46% | 8.13 | 4.67% |
| FC(F)(F)CNc1nccc(-c2cnn3ncccc23)n1 | 1% | 1.9% | 2.18% | 1.39% | -0.82% | -1.54% | -1.63% | 2.14% | 4.88% | 2.28% | 3.6% | 0.88% | 2.79% | 0.67% | 0.91% | -2.94% | 0.4% | 1.7% | 3.74 | 2.72% |
| CNC(=O)c1cncc(/C=C/c2ccccc2C)c1 | 2.59% | 6.31% | 12.7% | 1.48% | 1.45% | -0.66% | 0.49% | 4.29% | 7.71% | 5.02% | 14.5% | 1.55% | 3.24% | 3.26% | 4.48% | 3.49% | 5.75% | 1.99% | 7.19 | 2.41% |
| CC1=C(C(=O)Nc2ccc3[nH]nc(C)c3c2)C(c2ccc(C(F)(F)F)cc2)CC(=O)N1 (centres undefined) | 7.86% | 38.5% | 70.7% | 31.1% | 82.4% | 15.6% | 68.8% | 5.36% | 11% | 2.41% | 2.22% | 5.34% | 1.99% | -0.21% | 1.75% | 0.71% | -0.03% | 5.93% | 18.8 | 1.5% |
| COc1cc(Nc2ncc(-c3ccccc3)o2)cc(OC)c1 | 3.63% | -0.99% | 5.5% | 2.04% | 1.78% | -3.48% | -1.92% | 6.74% | 19.3% | 78.5% | 97.2% | 3.13% | 2.77% | 21.6% | 81.7% | 33.6% | 83.5% | 2.6% | 14.5 | 4.67% |

Source: ChEMBL document CHEMBL1961873, “Compounds: GSK PKIS; Assays: Nanosyn kinase panel” (2012)
